# Screening results: PubChem BioAssay, Broad Institute
# C diff growth: C. difficile growth inhibition; 0.25% of 86,000 active; growth activity, negative = inhibition, % at 16 µg/mL (by protocol); Clostridium difficile clinical isolate growth, OD600, 24 h; hits give low values;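 active = mean growth activity at or below -80% and every replicate also at or below -80%; inconclusive = mean at or below -80% but some replicate above -80%; inactive = mean growth activity above -80%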;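 note: 0% = DMSO wells and -100% = levofloxacin 16 µg/mL wells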
# Pf Dd2 inh: blocks growth of Plasmodium falciparum Dd2 parasites. activity change, % at 10 µM. 2.3% of 94,000 active. AID 1159554. P. falciparum Dd2 growth, SYBR Green, 72 h; hits give low values; in the data active = activity change below about -80%; inconclusive = no clear call, values can overlap the other calls
# T cruzi growth-1: inhibitors of T. cruzi proliferation; T. cruzi beta-gal in NIH3T3, GalScreen luminescence, 90 h; inhibition, % at 8.34 µM; 5.9% of 77,000 active;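 active = mean inhibition above about 93%, with at least 55% of replicates each passing it, limit read from the data, passing the limit was not always enough; inconclusive = only one of those two conditions holds; inactive = neither condition holds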
# T cruzi growth-2: Trypanosoma cruzi proliferation inhibition; shares compounds with T cruzi growth-1; T. cruzi beta-gal in NIH3T3, GalScreen luminescence, 90 h; inhibition, % at 8.35 µM; 72% of 5,600 active;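 active = mean replicate inhibition above about 95% and at least 55% of replicates individually reaching it, limit read from the data; inconclusive = only one of the two criteria is met; inactive = neither criterion is met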
# T cruzi growth-3: inhibitors of T. cruzi proliferation. shares compounds with T cruzi growth-1. T. cruzi beta-gal in NIH3T3, GalScreen luminescence, 90 h. AID 651740. inhibition, % at 2.09 µM. 21% of 5,600 active;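 active = mean inhibition above about 95%, with at least 55% of replicates also reaching it, limit read from the data; inconclusive = meets just one of the two conditions; inactive = meets neither condition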;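 note: plate controls were neutral control median for no effect and positive control median for full effect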
# 3T3 cytotox: cytotoxicity in mouse NIH/3T3 fibroblasts | shares compounds with T cruzi growth-1 | NIH/3T3 viability, CellTiter-Glo ATP luminescence, 90 h | cytotoxicity (signal decrease), % at 8.35 µM | 14% of 5,600 active;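 active = mean signal decrease across replicates above about 35% based on untreated-well scatter, with enough replicates individually passing, limit read from the data; inconclusive = no rule stated though some were filed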;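 note: 0% = median of neutral control wells and 100% = median of positive control wells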
# 3T3 cytotox 2: kills mouse NIH/3T3 fibroblasts; NIH/3T3 viability, CellTiter-Glo ATP luminescence, 90 h; AID 651744; inhibition, % at 24.9 µM; 56% of 5,600 active; shares compounds with T cruzi growth-1;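 active = mean loss of cell viability signal at or above a set limit, and enough replicates individually reaching it; inconclusive = meets only the mean limit or only the replicate share; inactive = meets neither condition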;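 note: 0% = median of neutral control wells and 100% = median of positive control wells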
# Numbers without * were called inactive; u = inconclusive; x = not tested or not shown; + = active, no number. A selection: hits, their analogues and other compounds. The true share with any hit is near 6.8%.
SMILES,C diff growth,Pf Dd2 inh,T cruzi growth-1,T cruzi growth-2,T cruzi growth-3,3T3 cytotox,3T3 cytotox 2
C[C@H](CO)N1C[C@H](C)[C@@H](CN(C)S(=O)(=O)c2cccs2)OCCCC[C@H](C)Oc2ccc(NC(=O)NC3CCCCC3)cc2C1=O,8,-46,76,x,x,x,x
C[C@@H]1CN([C@@H](C)CO)S(=O)(=O)c2ccc(-c3ccccc3)cc2O[C@H]1CN(C)CC1CCCC1,9,-78,96*,97*,106*,58*,104*
CO[C@H]1CN(C)C(=O)c2cc(NC(=O)c3ccc(-c4ccccc4)cc3)ccc2OC[C@@H](C)NC[C@H]1C,x,-78,x,x,x,x,x
CN1c2ccc(-c3ccccc3)cc2[C@H]2[C@H](CCN2C(=O)Cc2cccnc2)[C@@H]1CO,-7,9,107*,111*,97*,-24,-13
C[C@H](CO)N1C[C@H](C)[C@H](CN(C)C(=O)Nc2ccc(F)cc2)OCCCC[C@H](C)Oc2ccc(NC(=O)Nc3cccc4ccccc34)cc2C1=O,2,8,78,x,x,x,x
COc1ccc(NC(=O)N[C@H]2CC[C@H](CCNS(=O)(=O)c3cccc(Cl)c3)O[C@H]2CO)cc1,7,-12,-3,x,x,x,x
COc1ccc(NC(=O)N(C)C[C@H]2Oc3ccc(NS(=O)(=O)c4ccc(C)cc4)cc3C(=O)N([C@H](C)CO)C[C@@H]2C)cc1,x,-4,6,x,x,x,x
O=C(C[C@@H]1CC[C@H]2[C@@H](COC[C@@H](O)CN2Cc2ccc(Cl)cc2)O1)NCc1ccccc1Cl,4,-4,4,x,x,x,x
C[C@@H]1CN([C@@H](C)CO)C(=O)Cc2cc(NC(=O)Nc3ccc(F)cc3)ccc2O[C@H]1CN(C)Cc1ccc(Oc2ccccc2)cc1,49,-78,65,x,x,x,x
COc1ccc(CN(C)C[C@@H]2OCCCC[C@H](C)Oc3ccc(NC(=O)Nc4ccc(OC)cc4)cc3C(=O)N([C@@H](C)CO)C[C@@H]2C)cc1,x,-81*,100*,107*,-7,11,63*
C[C@@H]1CN([C@H](C)CO)S(=O)(=O)c2ccc(-c3ccncc3)cc2O[C@H]1CN(C)C(=O)Nc1ccc(F)cc1,6,-11,101*,90,84,-17,75*
O=C1CCCc2cnnn2COC[C@H](Cc2ccccc2)N1,13,x,x,x,x,x,x
C[C@@H]1CCCCO[C@@H](CN(C)Cc2ccc(C(F)(F)F)cc2)[C@@H](C)CN([C@@H](C)CO)C(=O)c2cc(N(C)C)ccc2O1,12,-16,97*,104*,36,13,28*
C[C@@H]1CN([C@H](C)CO)C(=O)c2cc(NS(=O)(=O)c3ccc(F)cc3)ccc2O[C@@H](C)CCCCO[C@@H]1CN(C)S(=O)(=O)c1ccc(Cl)cc1,21,-61,99,x,x,x,x
C[C@H](CO)N1C[C@H](C)[C@H](CN(C)Cc2ccc(C(F)(F)F)cc2)Oc2c(NC(=O)c3ccncc3)cccc2C1=O,0,-13,u,91,92,20,19
COc1ccccc1-c1cn(CC[C@H]2CC[C@H](NC(=O)c3ccccc3F)[C@H](CO)O2)nn1,4,0,x,x,x,x,x
C[C@@H]1CN([C@@H](C)CO)C(=O)c2cc(N(C)C)ccc2O[C@@H](C)CCCCO[C@@H]1CN(C)Cc1ccccc1,1,x,47,x,x,x,x
COc1ccc(NC(=O)N(C)C[C@H]2OCCCC[C@@H](C)Oc3ccc(NC(=O)Nc4ccc(C(F)(F)F)cc4)cc3C(=O)N([C@@H](C)CO)C[C@H]2C)cc1,4,-62,109*,105*,113*,10,6
C[C@@H]1CN([C@@H](C)CO)S(=O)(=O)c2ccc(C#Cc3ccccc3F)cc2O[C@H]1CN(C)C(=O)Cc1ccccc1,-17,-69,120*,102*,110*,56*,92*
C[C@@H]1CCCCO[C@@H](CN(C)Cc2ccc(C(F)(F)F)cc2)[C@@H](C)CN([C@@H](C)CO)C(=O)c2cc(NS(=O)(=O)c3ccc(Cl)cc3)ccc2O1,27,-33,97*,87,113*,28,102*
COc1ccccc1C(=O)N1C[C@H]2[C@@H](c3ccccc31)[C@H](CO)N2C(=O)C1CCCCC1,4,-13,37,x,x,x,x
COc1ccc(CN(C)C[C@H]2Oc3c(NS(C)(=O)=O)cccc3C(=O)N([C@H](C)CO)C[C@@H]2C)cc1,1,11,-37,x,x,x,x
O=C(C[C@@H]1CC[C@H](NC(=O)Nc2ccccc2F)[C@@H](CO)O1)NCc1ccc(-c2ccccc2)cc1,-26,6,x,x,x,x,x
C[C@H](O)C#Cc1ccc2c(c1)O[C@H](CN(C)Cc1ccccc1)[C@@H](C)CN([C@@H](C)CO)S2(=O)=O,1,-45,-64,x,x,x,x
C[C@@H]1CN([C@@H](C)CO)S(=O)(=O)c2ccc(C#Cc3ccccn3)cc2O[C@@H]1CN(C)Cc1ccc(F)cc1,-7,-29,100*,107*,87,38*,-7
SMILES,C diff growth,Pf Dd2 inh,T cruzi growth-1,T cruzi growth-2,T cruzi growth-3,3T3 cytotox,3T3 cytotox 2
C[C@H](CO)N1C[C@H](C)[C@@H](CN(C)Cc2ccccc2)Oc2ncc(-c3ccccc3)cc2C1=O,2,5,3,x,x,x,x
O=C(Nc1ccccc1)N1CCCCN2[C@H](C1)[C@@H](c1ccc(C#CC3CC3)cc1)[C@@H]2CO,16,1,105*,96*,80,43*,104*
CNC[C@H]1Oc2cc(C#CC3CCCC3)ccc2S(=O)(=O)N([C@@H](C)CO)C[C@@H]1C,1,-48,-56,x,x,x,x
COc1ccc(S(=O)(=O)N(C)C[C@H]2OCCCC[C@H](C)Oc3ccc(NC(=O)Nc4ccc(C(F)(F)F)cc4)cc3C(=O)N([C@H](C)CO)C[C@@H]2C)cc1,-2,-62,87,x,x,x,x
Cc1noc(C)c1S(=O)(=O)N(C)C[C@@H]1OCCCC[C@@H](C)Oc2ccc(NS(=O)(=O)c3ccc(Cl)cc3)cc2C(=O)N([C@@H](C)CO)C[C@H]1C,-5,15,63,x,x,x,x
C[C@H](CO)N1C[C@H](C)[C@H](CN(C)Cc2ccc3c(c2)OCO3)Oc2ccc(NC(=O)CCCCCC(=O)Nc3ccccc3N)cc2C1=O,-4,-76,x,x,x,x,x
C[C@@H]1CCCCO[C@@H](CN(C)S(=O)(=O)c2ccccc2)[C@H](C)CN([C@@H](C)CO)C(=O)c2cc(NC(=O)Cc3ccccc3)ccc2O1,x,-41,83,x,x,x,x
Cc1noc(C)c1S(=O)(=O)Nc1ccc2c(c1)C(=O)N([C@H](C)CO)C[C@@H](C)[C@H](CN(C)S(=O)(=O)c1ccc(Cl)cc1)OCCCC[C@@H](C)O2,9,u,104*,107*,82,15,9
